In PubChem BioAssay (EPA / NIEHS) one finds outcome and AC50 data, which are given here for eleven compounds.

Experiment [1] has as its target Nucleoli Translocation, AR (gene 367) (UniProt P10275). Put plainly: UPITT_HCI_U2OS_AR_TIF2_Nucleoli_Antagonist: University of Pittsburgh U2OS Androgen Receptor-Transcriptional Intermediary Factor 2 (AR-TIF2) Antagonism High Content Imaging Assay for Nucleoli Translocation (AID 2283997; active = hit-call score of the fitted dose curve at least 0.9, where 1 is the maximum). The procedure, abridged: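 Measured quantity was AR-RFP fluorescence localized to nucleoli in engineered U2OS cells also bearing TIF2-GFP, acquired on automated high-content imagers. Primary testing used 20 uM compound; actives were confirmed in triplicate wells.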

For experiment [2] the target is unchanged. As to the kind of experiment: UPITT_HCI_U2OS_AR_TIF2_Nucleoli_Agonist: University of Pittsburgh U2OS Androgen Receptor-Transcriptional Intermediary Factor 2 (AR-TIF2) Agonism High Content Imaging Assay for Nucleoli Translocation (AID 2283998; active = hit-call score of the fitted dose curve at least 0.9, where 1 is the maximum). In outline: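 U2OS cells expressing RFP-tagged human AR and GFP-tagged TIF2; red fluorescence in nucleoli quantified by high-content imaging. Primary screen at 20 uM final (0.2% DMSO); concentration-response 0.195–50 uM (0.5% DMSO), fitted upward versus DMSO.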

The target in experiment [3] is Ratio of Nucleoli Translocation and Cytoplasm, AR (gene 367) (UniProt P10275). As to the kind of experiment: UPITT_HCI_U2OS_AR_TIF2_Nucleoli_Cytoplasm_Ratio_Agonist: University of Pittsburgh U2OS Androgen Receptor-Transcriptional Intermediary Factor 2 (AR-TIF2) Agonism High Content Imaging Assay for Ratio of Nucleoli Translocation and Cytoplasm (AID 2284000; active = hit-call score of the fitted dose curve at least 0.9, where 1 is the maximum;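 note: hits raise the red nucleolar to cytoplasm ratio above vehicle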). The procedure, abridged:
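Read-out first: nucleolar-to-cytoplasm ratio of red (AR-RFP) signal, quantified by high-content imaging in U2OS cells co-expressing TIF2-GFP. Activity is scored as signal increase over DMSO. Single-point screening used 20 uM final (0.2% DMSO).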

Experiment [4] in a line: CCTE_Harrill_HTTr_Viability_MCF7: CCTE's 6-hour Cell Viability Assessment for the High-Throughput Transcriptomics (HTTr) Platform, in MCF-7 cells cultured in DMEM + 10% fetal bovine serum, Harrill Lab (AID 2284010). In outline:
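Membrane integrity was scored by high-content imaging of propidium iodide dye exclusion after a 6 h exposure across an eight-point dilution series. Data were fitted bidirectionally relative to DMSO as negative control and baseline.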

A short description of experiment [5]: CCTE_Harrill_HTTr_Apoptosis_MCF7: CCTE's 6-hour Apoptosis Assessment for the High-Throughput Transcriptomics (HTTr) Platform, in MCF-7 cells cultured in DMEM + 10% fetal bovine serum, Harrill Lab (AID 2284011). In outline: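 MCF-7 cells in DMEM + 10% FBS exposed 6 h to chemicals over an eight-point dilution series. Caspase-3/7 activation imaged by high-content CellEvent Green staining; fitted bidirectionally versus DMSO.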

Experiment [6] is described as follows: CCTE_Harrill_HTTr_CellCount_MCF7: CCTE's Cell Proliferation Assessment for the High-Throughput Transcriptomics (HTTr) Platform, Harrill Lab (AID 2284012; active = hit-call score of the fitted dose curve at least 0.9, where 1 is the maximum;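 note: cells exposed to compound for six hours; intended direction is loss of nuclei count meaning fewer cells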). The procedure, abridged:
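MCF-7 cells were exposed for 6 h to an eight-point dilution series; Hoechst-labeled nuclei were counted by high content imaging. Curves were fitted bidirectionally against DMSO as negative control and baseline, with signal loss indicating reduced cell count.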

Experiment [7] deals with Ratio of Nucleoli Translocation and Cytoplasm, AR (gene 367) (UniProt P10275). Put plainly: UPITT_HCI_U2OS_AR_TIF2_Nucleoli_Cytoplasm_Ratio_Antagonist: University of Pittsburgh U2OS Androgen Receptor-Transcriptional Intermediary Factor 2 (AR-TIF2) Antagonism High Content Imaging Assay for Ratio of Nucleoli Translocation and Cytoplasm (AID 2283999; active = hit-call score of the fitted dose curve at least 0.9, where 1 is the maximum;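 note: antagonists lower the DHT-driven ratio of nucleolar to cytoplasmic red signal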). The procedure, abridged:
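U2OS cells expressing RFP-tagged human AR and GFP-tagged TIF2; compounds tested at 20 uM final (0.2% DMSO) in primary screen, 0.195–50 uM (0.5% DMSO) for concentration response. Readout: nucleolar-to-cytoplasmic red fluorescence ratio by high-content imaging, fitted relative to DHT.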

The nature of experiment [8]: CCTE_Shafer_MEA_acute_spike_number: CCTE's Neural Acute Assay for Total Number of Spikes, Shafer Lab (AID 2284008).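 For AC50: curve fitted for decrease in spike count so AC50 reflects inhibitors.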 In outline: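 Rat primary cortical neurons on 48-well MEA plates, DIV 13 or 15, at 37 C. 40 min baseline then 40 min with compound (0.03-40 uM); spikes detected at 8x rms noise, expressed as percent change from baseline.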
Experiment [9] in a line: CCTE_Shafer_MEA_acute_firing_rate_mean: CCTE's Neural Acute Assay for Mean Firing Rate, Shafer Lab (AID 2284009).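 Note: analyzed for loss of signal so actives lower firing rate relative to DMSO.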 The procedure, abridged:
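Percent change in well-mean firing rate was derived from extracellular spikes detected at 8x rms noise (300-5000 Hz band-pass) before and after a 40-min compound exposure. Cultures were primary rat cortical neurons, tested at 0.03-40 uM.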

Experiment [10] in a line: CCTE_Shafer_MEA_acute_burst_number: CCTE's Neural Acute Assay for Single-Electrode Bursts, Shafer Lab (AID 2284013). In outline: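 Spontaneous network activity of primary rat cortical neurons was recorded extracellularly on microelectrode arrays at 37 C, with 40-min periods before and during exposure to 0.03-40 uM compound on DIV 13 or 15.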
The nature of experiment [11]: CCTE_Simmons_MITO_inhib_resp_rate: CCTE's HepG2 Seahorse XF Respirometric Screening Assay at Inhibited Respiratory State [full ETC block], Simmons Lab (AID 2284006). To be noted: actives raise or lower the signal. In outline: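 HepG2 cells on Seahorse XF96; oxygen consumption measured after test compound, then FCCP, then rotenone/antimycin A injections over 72 min. Test chemicals at 7 concentrations, 125 nM–100 uM final. OCR fitted bidirectionally versus DMSO.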

The nature of experiment [12]: CCTE_Harrill_HTTr_Viability_PRF_DMEM_24hr: (Pilot) CCTE's 24-hour Cell Viability Assessment for the High-Throughput Transcriptomics (HTTr) Platform, in MCF-7 cells cultured in phenol red-free DMEM + 10% charcoal-stripped fetal bovine serum, Harrill Lab (AID 2283980). The procedure, abridged:
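MCF-7 cells in phenol red-free DMEM with 10% charcoal-stripped FBS, eight-point dilution series, 24 h exposure. Membrane integrity by propidium iodide exclusion with high content imaging; bidirectional fit vs DMSO.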

The nature of experiment [13]: CCTE_Harrill_HTTr_Apoptosis_DMEM_6hr: (Pilot) CCTE's 6-hour Apoptosis Assessment for the High-Throughput Transcriptomics (HTTr) Platform, in MCF-7 cells cultured in DMEM + 10% fetal bovine serum, Harrill Lab (AID 2283981). The procedure, abridged: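 Caspase-3/7 activation read by high content imaging with CellEvent Caspase 3/7 Green in MCF-7 cells (DMEM + 10% FBS), 6 h after dosing; eight-point dilution series. Bidirectional fitting relative to DMSO baseline.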

Experiment [14] in a line: CCTE_Harrill_HTTr_Apoptosis_DMEM_12hr: (Pilot) CCTE's 12-hour Apoptosis Assessment for the High-Throughput Transcriptomics (HTTr) Platform, in MCF-7 cells cultured in DMEM + 10% fetal bovine serum, Harrill Lab (AID 2283982). In outline:
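MCF-7 cells in DMEM + 10% FBS, exposed 12 h to an eight-point dilution series; caspase-3/7 activation imaged with CellEvent Green. Bidirectional fit versus DMSO.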

Experiment [15] is described as follows: CCTE_Harrill_HTTr_Apoptosis_DMEM_24hr: (Pilot) CCTE's 24-hour Apoptosis Assessment for the High-Throughput Transcriptomics (HTTr) Platform, in MCF-7 cells cultured in DMEM + 10% fetal bovine serum, Harrill Lab (AID 2283983). In outline:
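MCF-7 cells in DMEM + 10% FBS, eight-point dilution series, 24 h exposure. Caspase-3/7 activation imaged by high-content imaging with CellEvent Caspase 3/7 Green. Bidirectional curve fitting against DMSO baseline.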

Experiment [16] can be described thus: CCTE_Harrill_HTTr_Apoptosis_PRF_DMEM_6hr: (Pilot) CCTE's 6-hour Apoptosis Assessment for the High-Throughput Transcriptomics (HTTr) Platform, in MCF-7 cells cultured phenol red-free DMEM + 10% charcoal-stripped fetal bovine serum, Harrill Lab (AID 2283984). The procedure, abridged:
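MCF-7 cells in phenol red-free DMEM + 10% charcoal-stripped FBS, eight-point dilution series, 6 h exposure. Caspase-3/7 activation imaged by high-content imaging with CellEvent Caspase 3/7 Green; bidirectional fit versus DMSO baseline.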

Experiment [17] in a line: CCTE_Harrill_HTTr_Apoptosis_PRF_DMEM_24hr: (Pilot) CCTE's 24-hour Apoptosis Assessment for the High-Throughput Transcriptomics (HTTr) Platform, in MCF-7 cells cultured in phenol red-free DMEM + 10% charcoal-stripped fetal bovine serum, Harrill Lab (AID 2283986). In outline:
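MCF-7 cells in phenol red-free DMEM with 10% charcoal-stripped FBS, exposed 24 h across an eight-point dilution series. Caspase-3/7 activation imaged with CellEvent Green by high content imaging; bidirectional fitting against DMSO.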

A short description of experiment [18]: TOX21_TR_RXR_BLA_Antagonist_Followup_viability: Viability Assessment in the Tox21 Thyroid Hormone Receptor beta Retinoid X Receptor alpha (RXRa) Antagonism Beta-lactamase (BLA) Follow-Up Assay (AID 2283979; active = hit-call score of the fitted dose curve at least 0.9, where 1 is the maximum). In outline: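 Follow-up compounds (11 concentrations, triplicate) were incubated 16 h at 37C/5% CO2 with HEK293T RXRa-bla cells seeded at 2,500/well in charcoal-stripped-serum medium. ATP content by CellTiter-Glo luminescence gave viability; curves fitted in both directions against DMSO.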

Experiment [19] can be described thus: CCTE_Simmons_MITO_viability: CellTiter-Glo Viability Assessment for CCTE's HepG2 Seahorse XF Respirometric Screening Assay [post-hoc], Simmons Lab (AID 2284007; active = hit-call score of the fitted dose curve at least 0.9, where 1 is the maximum). The procedure, abridged:
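HepG2 cells from the Seahorse XF respirometry run were exposed 90 min to a 7-point series, 125 nM–100 uM final, DMSO vehicle; ATP content then read by luciferase luminescence. Three biological replicates, technical singles; loss of signal fitted versus DMSO.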

The test system of experiment [20] is DIO1 (gene 1733). As to the kind of experiment: CCTE_GLTED_hDIO1: CCTE's human Deiodinase 1 (DIO1) Inhibition Assay, Great Lakes Toxicology and Ecology Division (GLTED) Lab (AID 2283987; active = hit-call score of the fitted dose curve at least 0.9, where 1 is the maximum;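 note: isolated human DIO1 enzyme in a cell-free setup rather than cells; enzyme activity read as free iodide liberated from substrate via Sandell-Kolthoff colorimetry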). In outline: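 Cell-free human DIO1 enzyme incubated 3 h with test chemical; iodide freed from substrate then measured by Sandell-Kolthoff absorbance. Run in triplicate; loss of signal relative to DMSO taken as inhibition.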

SMILES strings stand for the structures. Results filed as inconclusive are left out. The source made the active and inactive calls. Rule for the calls, unless noted: active = hit-call score of the fitted dose curve at least 0.9, where 1 is the maximum; inactive = score below 0.9.

Chain of Ratio of Nucleoli Translocation and Cytoplasm, AR (gene 367) (P10275 whole entry, looked up): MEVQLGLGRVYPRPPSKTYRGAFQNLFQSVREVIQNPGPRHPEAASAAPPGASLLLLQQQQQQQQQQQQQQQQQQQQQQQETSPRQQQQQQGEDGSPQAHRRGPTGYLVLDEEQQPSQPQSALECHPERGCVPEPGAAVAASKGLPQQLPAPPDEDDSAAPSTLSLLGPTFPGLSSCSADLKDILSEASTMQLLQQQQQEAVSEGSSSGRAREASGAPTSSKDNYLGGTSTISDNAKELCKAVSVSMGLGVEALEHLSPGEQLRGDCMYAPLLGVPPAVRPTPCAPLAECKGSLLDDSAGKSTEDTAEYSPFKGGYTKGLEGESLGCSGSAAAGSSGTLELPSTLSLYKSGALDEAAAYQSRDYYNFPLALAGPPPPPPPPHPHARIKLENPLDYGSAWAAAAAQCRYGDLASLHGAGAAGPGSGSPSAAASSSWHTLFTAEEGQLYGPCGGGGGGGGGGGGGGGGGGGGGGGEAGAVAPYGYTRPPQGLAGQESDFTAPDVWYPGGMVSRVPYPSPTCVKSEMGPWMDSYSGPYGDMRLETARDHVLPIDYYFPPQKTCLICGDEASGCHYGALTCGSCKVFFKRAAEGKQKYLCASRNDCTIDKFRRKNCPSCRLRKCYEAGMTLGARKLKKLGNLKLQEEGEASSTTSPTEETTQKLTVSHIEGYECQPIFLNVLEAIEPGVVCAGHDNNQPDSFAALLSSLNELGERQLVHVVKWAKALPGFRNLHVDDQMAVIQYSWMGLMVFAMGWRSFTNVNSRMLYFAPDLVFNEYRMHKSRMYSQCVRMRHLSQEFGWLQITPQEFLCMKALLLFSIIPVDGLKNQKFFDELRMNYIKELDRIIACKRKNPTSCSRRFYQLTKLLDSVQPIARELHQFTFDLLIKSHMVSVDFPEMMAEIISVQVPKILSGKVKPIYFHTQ
Chain of Nucleoli Translocation, AR (gene 367) (P10275 whole entry, looked up): as above

With `CCCCOC(=O)c1ccccc1`, the call in [1], in experiment [2], in [3], in experiment [4], in experiment [5] and in experiment [6] was inactive.
`CCc1cccc(CC)c1N`: the outcome in experiment [1], in experiment [2], in experiment [7], in experiment [3], in [4] and in [5] was inactive. Also, the outcome in [6] was inactive.
For the compound `OC(CCl)CCl`, the compound was classed as inactive in experiment [8], in experiment [9], in experiment [4], in experiment [5], in [6] and in experiment [10].
On to `CCCCCCCC1CCC(=O)O1` (stereo unspecified), for which the compound was classed as inactive in experiment [11], in [8], in [9], in experiment [4], in [5] and in [6]. Besides, the call in experiment [10] was inactive.
Consider `OCc1ccccc1`, for which the compound was classed as inactive in experiment [1], in experiment [7], in experiment [8], in [9], in experiment [4] and in [5]. Further, the call in [6] and in experiment [10] was inactive.
As to `CC[C@H](C)C(=O)O[C@H]1C[C@H](O)C=C2C=C[C@H](C)[C@H](CC[C@@H](O)C[C@@H](O)CC(=O)O)[C@H]21`, the compound was classed as inactive in experiment [8], in experiment [9], in [4], in experiment [5] and in [10].
With `COc1cc(C(C)C)c2c(c1)S(=O)(=O)N(COc1cc(=O)n3cccc(OCCN4CCCCC4)c3n1)C2=O`, the AC50 in experiment [1] is 5.14 µM (active). The call in [2], in [7], in [3], in experiment [8], in [9] and in [4] was inactive. Also, the outcome in experiment [5] and in experiment [10] was inactive.
Take `CC(C)C(=O)Nc1ccc([N+](=O)[O-])c(C(F)(F)F)c1`: the outcome in experiment [12], in experiment [13], in experiment [14], in experiment [15], in experiment [16] and in [17] was inactive. Further, the outcome in [4], in experiment [5], in experiment [6] and in experiment [10] was inactive. In addition, the figures for the AC50 in experiment [8] and in [9] were 5.06 µM (active) and 5.21 µM (active), respectively.
As to `Cc1nccn1-c1ccc(Sc2cccc(C3(C(N)=O)CCOCC3)c2)cc1`, the compound was called inactive in experiment [18], in experiment [19], in experiment [4] and in experiment [5]. The AC50 in experiment [11] was 13.2 µM (active).
On to `FC(F)C(F)(F)COCC1CO1` (stereo unspecified), for which the AC50 in [20] was 19.8 µM (active).
Turning to `CCOc1ccc2[nH]cc(C(=O)NCc3ccccc3)c(=O)c2n1`, the compound was called inactive in [11], in experiment [19], in experiment [4], in experiment [5] and in experiment [6].
